Screening results from PubChem BioAssay.
IL1B secr inh – inflammasome signaling inhibition, IL-1 beta readout | AID 743279 | activity change, % at 57.5 µM | hit rate 4.7% among 360,000 | THP-1 LPS/ATP IL-1B secretion, AlphaLISA, 16 h; hits give low values; in the data active = activity change below about -50%; inconclusive = mostly about -30% to -49%
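Secreted IL-1B measured by AlphaLISA bead assay after 16 h compound exposure of THP-1 cells; compounds (final up to 57.5 uM) added 1 h before LPS (250 ng/mL) and ATP (1.25 mM) stimulation; lower signal means less secretion.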
RORgamma inh – ROR gamma (mouse) transcription inhibition; AID 2551; P51450; Potency, µM (highest dose often 53.6 µM), inactives show at the top dose activity change, negative = inhibition, actives largely listed as inhibitors; Drosophila S2 Gal4-RORgamma UAS-luciferase reporter, 20 h; hit rate 5.4% among 310,000; also: potency is read from the fitted curve at half-maximal effect; nearly all actives have a fitted effect of over 60% in size
Target sequence (P51450 whole entry, looked up, the tested form may be a part): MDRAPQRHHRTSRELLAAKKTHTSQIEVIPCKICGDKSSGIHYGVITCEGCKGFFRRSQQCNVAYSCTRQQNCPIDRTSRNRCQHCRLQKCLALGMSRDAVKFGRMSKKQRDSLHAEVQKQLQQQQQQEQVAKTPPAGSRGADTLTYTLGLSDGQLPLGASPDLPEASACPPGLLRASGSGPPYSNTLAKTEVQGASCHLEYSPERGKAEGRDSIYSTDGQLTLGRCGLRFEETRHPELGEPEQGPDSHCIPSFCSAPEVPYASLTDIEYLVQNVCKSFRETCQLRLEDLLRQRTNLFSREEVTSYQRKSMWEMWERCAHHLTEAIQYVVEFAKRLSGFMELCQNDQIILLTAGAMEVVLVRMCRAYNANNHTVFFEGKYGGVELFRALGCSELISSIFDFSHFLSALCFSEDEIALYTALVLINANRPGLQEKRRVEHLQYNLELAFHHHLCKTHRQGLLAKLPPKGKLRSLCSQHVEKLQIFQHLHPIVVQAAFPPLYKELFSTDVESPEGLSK
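Stably transfected Drosophila Schneider cells are the test system, with ROR gamma fused to Gal4 and luciferase under UAS control; luminescence is read after 20 hr of 700 uM copper sulfate induction at ambient temperature.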
TDP1 cell CPT – DT40-hTDP1 cell growth loss with CPT | hit rate 12% among 420,000 | chicken DT40 Tdp1-/-;hTDP1 cells + 20 nM CPT, ATP luminescence, 48 h | Potency, µM (highest dose often 46.2 µM), for inactives: at the highest dose activity change, negative = growth inhibition, usual class: inhibitors; also: potency is read from the fitted curve at half-maximal effect; nearly all actives have a fitted effect of over 55% in size
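Cell growth measured by CellTiter-Glo luminescence after a minimum 48 h, 37 C compound exposure with 20 nM CPT in Tdp1-knockout DT40 cells stably expressing hTDP1, seeded 400/well; qHTS titration format.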
VP16 counter – counter-screen for ROR gamma inhibitors: Gal4-VP16 reporter. Drosophila S2 Gal4-VP16 UAS-luciferase, luminescence, 20 h. Potency, µM (series often up to 53.6 µM), without a hit: top-dose activity, negative = inhibition, hits mostly inhibitors. hit rate 3.5% among 310,000;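 also: Gal4-VP16 expression switched on by copper sulfate through the metallothionein promoter; potency is read from the fitted curve at half-maximal effect; nearly all actives have a fitted effect of over 50% in size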
TDP1 cell noCPT – qHTS for Inhibitors of human tyrosyl-DNA phosphodiesterase 1 (TDP1): qHTS in cells in absence of CPT. DT40 Tdp1-/- hTDP1 cells, no CPT, ATP luminescence, 48 h. Potency, µM (titrated, usually from 46.2 µM), inactives show at the top dose activity change, negative = growth inhibition, usual class: inhibitors. hit rate 15% among 420,000; also: potency is read from the fitted curve at half-maximal effect; nearly all actives have a fitted effect of over 55% in size
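No-CPT arm: Tdp1-/-;hTDP1 DT40 cells (400/well) plus compounds, incubated ≥48 hr at 37 °C. Readout CellTiter-Glo luminescence.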
LDHA inh – blocks human lactate dehydrogenase A; P00338; activity change, % (values are at about 110 or 230 µM); AID 1347041; purified LDHA, NADH/diaphorase-resazurin fluorescence; hits give low values; hit rate 0.15% among 480,000; in the data active = activity change below about -30%; inconclusive = mostly about -25% to -30%;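 also: plate controls were DMSO wells for no effect and wells without enzyme for full effect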
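Human LDH5 at 2 nM final in Tris HCl pH 7.4 with 0.06 mM NADH and 0.2 mM pyruvate, reacted 5 minutes at room temperature. Remaining NADH coupled via diaphorase/resazurin; resorufin fluorescence read at 0 and 20 minutes, normalized to enzyme-free and DMSO wells.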
Active calls of the source: *; i = inactive; ? = inconclusive; · = not tested or not shown; [ ] = dose if it differs, or a comment. An excerpt weighted towards active compounds, which were near 18% of everything screened. Unless noted, calls follow the shape of the dose curve; as a rule, active = well fitted curve in the direction sought with a large enough effect; inconclusive = small, poorly fitted or top-dose-only effect, or another doubt; inactive = no such curve, though single readings can be large; an effect the other way counts as inactive or inconclusive. Unless noted, % is scaled to controls: 0 for no effect and ±100 for the full control effect.

SMILES	IL1B secr inh	RORgamma inh	TDP1 cell CPT	VP16 counter	TDP1 cell noCPT	LDHA inh
CCOc1ccccc1Nc1ncnc2ccc(Br)cc12	20	-8%	?	-7%	?	0
C[C@@H]1CCCCO[C@H](CN(C)C(=O)Nc2ccc3c(c2)OCO3)[C@H](C)CN([C@@H](C)CO)C(=O)c2cc(NS(=O)(=O)c3ccc(Cl)cc3)ccc2O1	-11	·	16µM*	·	16µM*	6
O=C1CCCC2=C1C(c1ccc(Br)cc1)n1nc(-c3ccco3)nc1N2 (stereo unspecified)	·	·	·	·	·	6
N#CCCN(CCC#N)C(=O)C1CCN(C(=O)c2cccs2)CC1	·	·	·	·	·	-2
CCCn1c(C)cc(=O)c2cc(NC(=O)c3ccccn3)ccc21	-23	35%	?	-14%	15µM*	-1
Cc1nn(-c2ccccc2)c(C)c1/C=N\N1CCN(c2ccc(Cl)cc2)CC1	-16	30%	18µM*	4%	10µM*	-2
Cn1nnnc1SCCCNCc1ccccc1OCc1ccc(Cl)cc1	·	·	18µM*	·	23µM*	-9
CCC(=O)Nc1ccc(C)cc1-c1nc2ccccc2n(C(C)C(=O)Nc2ccccc2CC)c1=O (stereo unspecified)	·	·	18µM*	·	21µM*	-1
O=C1CC(c2ccccc2O)Cc2nc(N3CCN(c4cccc(C(F)(F)F)c4)CC3)ncc21 (stereo unspecified)	·	·	·	·	·	4
CCOC(=O)N1CCC(NC(=O)C(CC)n2nc(C)c3sc4ccccc4c3c2=O)CC1 (stereo unspecified)	·	·	·	·	·	0
Cc1ccc(-c2cccc(CN3CCN(C4CCN(C(C)C)CC4)C(CCO)C3)c2)o1 (stereo unspecified)	?	-3%	?	-10%	7.3µM*	-10
CN(C)S(=O)(=O)c1ccccc1CNS(=O)(=O)c1ccc2c(c1)CCC2	·	·	·	·	·	1
CC(C)C[C@@H](CN1CCCC1CN1C(=S)NC[C@@H]1Cc1ccc(O)cc1)N1C[C@H](Cc2ccccc2)N(CC2CCCCCC2)C1=S (stereo partly specified)	1	·	?	·	23µM*	-6
COc1cccc(CN(C)C(=O)CCc2nnc(-c3ccsc3)o2)c1	-7	-20%	-11%	-10%	-2%	-7
CCCCCc1c(C)nc(Nc2ccccc2)[nH]c1=O	-4	?	21µM*	4%[0.365 µM]	18µM*	-1
C[C@H]1CN=C(Nc2ccccc2)N1CCc1ccccc1	3	·	-12%	·	-10%	-2
CC(C)C(=O)NC(=S)Nc1ccc(S(=O)(=O)N2CCCC2)cc1	-1	?	?	?	16µM*	-4
CC(C)C(=O)NC(c1ccc(Cl)cc1Cl)c1ccc2cccnc2c1O (stereo unspecified)	74	4.5µM*	6.5µM*	3.2µM*	5.2µM*	10
Cn1c(SCc2nc(-c3ccc(Cl)cc3)no2)nnc1-c1cccs1	?	3%	?	5%	16µM*	-5
CCCCn1nnc(NC(=O)COc2ccc(Cl)cc2Cl)n1	·	·	·	·	·	5
N#Cc1ccccc1CNc1cc(Cl)ccc1Cl	·	·	·	·	·	7
CC1(C)Oc2ccccc2OC1(O)c1ccc2ccccc2n1 (stereo unspecified)	5	1%	?	-3%	18µM*	0
CCCC(=O)NC(c1ccco1)c1cc([N+](=O)[O-])c2cccnc2c1O (stereo unspecified)	90	5.6µM*	-7%	5µM*	-22%	-3
Nc1ccc2oc(-c3ccc4ccccc4c3)nc2c1	·	·	·	·	·	6
CCCCN1C(=O)CC(SC2CC(=O)N(CCCC)C2=O)C1=O (stereo unspecified)	-10	·	16µM*	·	5.8µM*	-6
SMILES	IL1B secr inh	RORgamma inh	TDP1 cell CPT	VP16 counter	TDP1 cell noCPT	LDHA inh
CC(C)Cc1ccc([C@H](C)C(=O)O)cc1	-9	4%[16.9 µM]	4%	9%[17 µM]	-2%	-5
O=S1(=O)CCN2C(c3cc(F)ccc3F)=CSC2=N1	·	·	·	·	·	-1
COCC(=O)N1CCN(c2oc(-c3ccc(C)cc3)nc2S(=O)(=O)c2ccccc2)CC1	·	·	·	·	·	-3
CC(C)NS(=O)(=O)c1ccc(Oc2ncc(C(F)(F)F)cc2Cl)cc1	-2	?	?	1%	?	-1
CCCCn1c(/C=N/Nc2nc3ccccc3[nH]2)nc2ccccc21	69	1.8µM*	4.6µM*	1.6µM*	5.2µM*	-1
COCCCNC(=O)c1cc(-c2ccncc2)nc2ccc(S(=O)(=O)N3CCOCC3)cc12	·	·	·	·	·	4
CCOc1ccc(-c2cc(C(=O)N3CCN(c4cccc(C)c4)C(C)C3)c3ccccc3n2)cc1 (stereo unspecified)	·	·	16µM*	·	7.3µM*	2
CCOC(=O)C(=O)N(C)c1c(CC)nc2c(OCc3cccc(Cl)c3)cccn12	18	·	16µM*	·	?	-3
O=C(O)c1ccc(-c2ccc(CNC3CCCC3)o2)cc1	·	·	·	·	·	-3
COc1cccc(C(C)(O)c2nc(-c3ccc(F)cc3OC)cs2)c1 (stereo unspecified)	18	·	23µM*	·	?	-6
COc1ccc(/C=C(\C#N)C(=O)Nc2ccccc2C(=O)O)c(OC)c1	·	·	·	·	·	-7
C[C@H](NC(=O)c1nc[nH]c1C(=O)N[C@@H](CCCCN)C(=O)OC(C)(C)C)C(=O)OC(C)(C)C	-3	·	-1%	·	-13%	0
CC(C)C(NC(=O)N(C)Cc1ccc(C(F)(F)F)cc1)c1ccc2c(c1)OCCCO2 (stereo unspecified)	·	·	·	·	·	-2
COc1ccc2cc1Oc1ccc(cc1)CC1c3c(cc4c(c3Oc3cc5c(cc3OC)CCN(C)C5C2)OCO4)CCN1C (stereo unspecified)	·	-19%	·	1%	·	·
CN1CCCC1CCNC1C2CC3CC(C2)CC1C3 (stereo unspecified)	-13	-2%	8.2µM*	-5%	16µM*	-6
CCOC(=O)c1ccccc1NC(=O)N(Cc1ccc(C)cc1)Cc1cccn1-c1nnc(N2CCCC2=O)s1	·	·	23µM*	·	18µM*	-2
Cc1c(-c2ccccc2)oc2c(C(=O)NC(C)C)cccc2c1=O	·	·	·	·	·	3
COC(=O)c1ccc(-n2c(C)cc(C(=O)CCl)c2C)cc1	-99*	11µM*	2.9µM*	-93%	2.6µM*	-2
O=Cc1ccc(OCc2ccc(I)cc2)c(Cl)c1	·	·	·	·	·	0
